FUS suppressor = suppressors of FUS proteinopathy in yeast; S. cerevisiae FUS-expressing, growth rescue, OD600, 24 h; Potency, µM (titrated, usually from 76.6 µM), usual class: activators; 390,000 compounds, 0.24% hits; AID 1347120; note: nearly all actives have a fitted effect of over 55% in size
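Toxicity suppression screen in FUS-yeast. Cells induced with 2% galactose, starting OD 0.005, treated 24hr at 30C with compounds at multiple final concentrations; growth by OD600.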
aSyn rescue = rescues yeast growth from alpha-synuclein toxicity. AID 652106. Potency, µM (top dose mostly 46.1 µM), usual class: activators. Yeast expressing alpha-synuclein, growth rescue, BacTiter-Glo, 24 h. 370,000 compounds, 0.14% hits; note: nearly all actives have a fitted effect of over 65% in size
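Readout is rescue of growth in alpha-synuclein-expressing yeast, so inhibitors of toxicity appear as activators. Growth after 24 hr at 30 deg C in galactose medium is quantified by luminescence.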
TDP-43 yeast inh = rescues yeast growth from TDP-43 toxicity | TDP-43 expressing yeast growth rescue, BacTiter-Glo, 24 h | Potency, µM (doses to about 46.1 µM), usual class: activators | 410,000 compounds, 1.8% hits | AID 652104; note: nearly all actives have a fitted effect of over 50% in size
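Galactose-induced TDP-43 yeast, OD600=0.02, compound pinned; 24 hr, 30 deg C; BacTiter-Glo luminescence for growth. Inhibitors of TDP-43 toxicity read as activators.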
Abeta rescue = A-beta toxicity reversal in yeast | yeast expressing A-beta42, growth rescue, OD600, 48 h; response scale: 0% DMSO, 100% iron-clioquinol control | Potency, µM (titrated, usually from 46.1 µM), actives largely listed as activators | 410,000 compounds, 0.063% hits | AID 1347071; note: nearly all actives have a fitted effect of over 55% in size
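Growth rescue measured by 600 nm absorbance after 48 h yeast culture at 30 C with compound. Values normalized between DMSO and an equimolar ferric chloride plus clioquinol control.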
Each line names hits and unclear results; the compound was inactive in the other large screens; ! = a repeat was not active. Rows were chosen to be rich in hits. Some 2.1% of all compounds tested hit in one or more screens of this group. Calls come from the whole dose curve; as a rule, active = well fitted curve in the direction sought with a large enough effect; inconclusive = small, poorly fitted or top-dose-only effect, or another doubt; inactive = no such curve, though single readings can be large; an effect the other way counts as inactive or inconclusive.

CC(=O)C(Sc1ncnc2sc3c(c12)CCCC3)C(C)=O	aSyn rescue inconclusive, TDP-43 yeast inh 18µM, Abeta rescue inconclusive
Fc1ccc(-c2nc3c4ccccc4ccn3c2Cc2ccccc2C(F)(F)F)cc1	TDP-43 yeast inh inconclusive, Abeta rescue inconclusive
Cc1cc(NC(=O)COCc2cc(-c3ccc(F)cc3)on2)ccc1Br	none (no result: aSyn rescue)
O=C(O)c1ccc(N/N=C/C=C/c2ccccc2)cc1	TDP-43 yeast inh 3.5µM
O=C(O[C@H]1CC[C@@]23CCCN2C(=O)CCC[C@H]3C1)N1CCOCC1	none (no result: aSyn rescue, TDP-43 yeast inh, Abeta rescue)
Cc1nc(NC(=O)/C=C/c2ccccc2)n[nH]1	aSyn rescue inconclusive, TDP-43 yeast inh 22.4µM
CCn1c(C)c(C)c2cc(C(=O)N3CCCC3)ccc21	none
Cc1cc(C)c(S(=O)(=O)c2ccccc2)c(N(C)C)n1	none
Cc1cccc(Cn2c(-c3ccccc3)nc3ccccc32)c1	TDP-43 yeast inh 14µM (no result: aSyn rescue)
COc1cc2nc(CCNCc3ccccc3)nc(NC3CCN(C)CC3)c2cc1OC	none (no result: FUS suppressor, TDP-43 yeast inh, Abeta rescue)
O=C(Nc1cccc(-c2nc3ccccc3s2)c1)C1=COCCO1	TDP-43 yeast inh 20µM (no result: FUS suppressor)
COCCCN=C1NN=C(c2cc(C)n(Cc3ccccc3Cl)c2C)CS1	FUS suppressor inconclusive
COC(=O)[C@]12C[C@H](CC(=O)NCCCCc3ccccc3)C(=O)N(CCC3=CCCCC3)C1=C[C@H](C1CCCC1)O[C@@H]2C	none (no result: aSyn rescue, TDP-43 yeast inh, Abeta rescue)
COc1ccc(S(=O)(=O)Nc2cccc3c2O[C@H](CN(C)S(=O)(=O)c2ccc(Cl)cc2)[C@H](C)CN([C@H](C)CO)C3=O)cc1	FUS suppressor 10µM
CCc1ccc(NC(=O)CCn2nc(-c3ccccc3OC)c3c(C)cc(C)nc32)cc1	FUS suppressor inconclusive, TDP-43 yeast inh inconclusive
COc1ccc(CNC(=O)O[C@H]2CC[C@@]34CCCN3C(=O)CCC[C@H]4[C@H]2C)cc1	none (no result: aSyn rescue, TDP-43 yeast inh, Abeta rescue)
COC(=O)c1ccc(-c2ccc3c(c2)[C@]2(CCC[C@@H](O)[C@@H]2NC(=O)CCc2ccccc2)C(=O)N3Cc2ccccc2)cc1	none (no result: aSyn rescue, TDP-43 yeast inh, Abeta rescue)
O=C1c2sc3nc4n(c(=O)c3c2CCC1Br)CCCCC4 (configuration not stated)	FUS suppressor inconclusive, TDP-43 yeast inh 12.6µM
COc1ccc(-c2cc(-c3nnc4sc(Cc5cccs5)nn34)[nH]n2)cc1	none (no result: aSyn rescue, TDP-43 yeast inh, Abeta rescue)
O=[N+]([O-])c1ccc(O)c(/C=N/Nc2ccccn2)c1	aSyn rescue 0.89µM
Nc1nc2c(nc(N3CCOCC3)n2COCCO)c(=O)[nH]1	none (no result: FUS suppressor, TDP-43 yeast inh, Abeta rescue)
Cc1cc(NC(=S)NC(=O)C2CC2)ccc1Br	TDP-43 yeast inh 15.8µM
CN=C1S/C(=C/c2cc(C)n(Cc3ccccc3)c2C)C(=O)N1C	none (no result: aSyn rescue, TDP-43 yeast inh, Abeta rescue)
Fc1ccc(CNc2ncnc3onc(-c4ccc(F)cc4)c23)cc1	TDP-43 yeast inh 13µM
CC(=O)c1cc(-c2ccccc2)n(CC(=O)NCc2ccccc2Cl)c1C	none (no result: aSyn rescue, TDP-43 yeast inh, Abeta rescue)
COc1cccc(-c2cc3c(c4c2ccn4C)C2CCC3C2)c1 (configuration not stated)	TDP-43 yeast inh inconclusive
O=C(Nc1ccc2c(c1)OCCO2)C(c1ccc(C(F)(F)F)cc1)n1c(=O)c(-c2cc3ccccc3[nH]2)nc2ccccc21 (configuration not stated)	aSyn rescue 10µM, TDP-43 yeast inh inconclusive, Abeta rescue inconclusive
O=C(/C(=N/N=C/c1ccc(O)c(O)c1O)c1ccccc1)c1ccccc1	aSyn rescue 16µM (no result: FUS suppressor)
CCOc1ccc(C(=O)CCC(=O)O)cc1	none
Nc1[nH]c(=S)nc2nnsc12	none (no result: FUS suppressor, TDP-43 yeast inh, Abeta rescue)
COc1ccc(NC(=O)c2cnn(-c3ccc(F)cc3F)c2C2CCN(C(=O)OC(C)(C)C)CC2)cc1Cl	FUS suppressor 12.6µM (no result: aSyn rescue)
S=C(NCc1ccccc1)Nc1cccc(Cl)c1	TDP-43 yeast inh 28µM (no result: FUS suppressor)
Cc1ccc(CNC(=O)c2ccc(N3CCC4(CC3)CC(c3cccc(Br)c3)=NO4)c(N)c2)cc1	FUS suppressor 18µM
Cc1ccc(NC(=O)c2cc3c([nH]c2=O)CC(C)(C)CC3=O)cc1	none (no result: FUS suppressor, TDP-43 yeast inh, Abeta rescue)
O=C1C2C3C=CC(C4CC34)C2C(=O)N1/N=C/c1ccc([N+](=O)[O-])o1 (configuration not stated)	TDP-43 yeast inh inconclusive
Cc1ccc(-c2cc(C(=O)Nc3cccnc3)c3ccccc3n2)o1	FUS suppressor 3.2µM
CSc1ccc(-c2nc3cnccn3c2Nc2ccc3c(c2)OCO3)cc1	TDP-43 yeast inh 25µM
C=CCN=c1scc(-c2ccccc2)n1/N=C/c1ccccn1	TDP-43 yeast inh 22µM!, Abeta rescue inconclusive
COc1ccc(CN(C(=O)/C=C/C(=O)c2ccc(OC)cc2O)C(C(=O)NC2CCCCC2)c2ccncc2)cc1 (configuration not stated)	aSyn rescue 35.5µM (no result: FUS suppressor)
COc1ccc(C(=O)N2C=Cc3ccccc3C2C#N)cc1 (configuration not stated)	TDP-43 yeast inh 16µM
COc1ccc(OC)c(S(=O)(=O)n2c(CN3CCOCC3)nc3ccccc32)c1	none (no result: aSyn rescue, TDP-43 yeast inh, Abeta rescue)
CC(C)c1cnc2c(c1SCC(=O)Nc1ccc(OC(F)(F)F)cc1)c(=O)n(C)c(=O)n2C	none (no result: aSyn rescue)
S=C1SCN(Cc2cccs2)CN1Cc1cccs1	TDP-43 yeast inh 11µM
CCC(=O)OCCCN1CCC2(CCCCC2)C1=O	none (no result: aSyn rescue, TDP-43 yeast inh, Abeta rescue)
Cc1ccc(S(=O)(=O)Nc2ccccc2CNc2ccc(Br)cn2)cc1	TDP-43 yeast inh 20µM (no result: FUS suppressor)
CCn1nccc1C(=O)Nc1cc(Cl)cc(Cl)c1	TDP-43 yeast inh 20µM
CCOc1ccc(CCN2C(=O)C(=O)N([C@@H](Cc3ccccc3)CN3CCC[C@H]3CN3C(=O)C(=O)NC[C@@H]3Cc3ccccc3)C[C@@H]2Cc2ccc(O)cc2)cc1	FUS suppressor 16µM
Cc1ccc(CN2CCCCC(NC(=O)c3ccc(COc4ccccc4)cc3)C2=O)cc1 (configuration not stated)	none (no result: aSyn rescue, TDP-43 yeast inh, Abeta rescue)
CCC(Oc1ccc(F)cc1)C(=O)Nc1nc2c(s1)CCCC2 (configuration not stated)	TDP-43 yeast inh 11µM, Abeta rescue inconclusive (no result: aSyn rescue)
C#CCOCCOCCOCCNc1nc(N2CCN(C(=O)[C@H]([C@@H](C)CC)n3cc(CCCCN)nn3)CC2)nc(N2CCN(C(=O)[C@H](Cc3ccc(O)cc3)n3cc(CCO)nn3)CC2)n1	none (no result: aSyn rescue, TDP-43 yeast inh, Abeta rescue)
Cc1c(C(=O)N2CCN(CC(=O)Nc3ccccc3Cl)CC2)oc2ccc(Br)cc12	TDP-43 yeast inh 13µM
COc1ccc(C(C)(NC(C)=O)c2nc(/C=C/c3ccccc3)cs2)cc1 (configuration not stated)	FUS suppressor inconclusive
CC(=O)Nc1cccc(-c2nc3ccc(NC(C)=O)cc3s2)c1	none
C[C@H]1CCCN1c1ccc2c(c1)OCCCN(C1CC1)S2(=O)=O	none (no result: aSyn rescue, TDP-43 yeast inh, Abeta rescue)
COc1ccc(Cc2c(-c3ccc(F)cc3)nc3c4ccccc4ccn23)c(C)c1	TDP-43 yeast inh inconclusive
Cc1ccc(S(=O)(=O)Nc2cccnc2Oc2ccc(Cl)cc2)cc1	TDP-43 yeast inh 20µM
COc1ccc(CN2C(=O)C(CC(=O)NC3CCCCC3)CC(C(=O)N(C)C)=C2C)cc1 (configuration not stated)	aSyn rescue 3.5µM
Cc1cc(Nc2cccc(C(F)(F)F)c2)nc2ccc(NC(=O)c3cccc(Cl)c3)cc12	FUS suppressor inconclusive, TDP-43 yeast inh 18µM, Abeta rescue inconclusive (no result: aSyn rescue)
Cc1nc(-c2cccnc2)sc1C(=O)Nc1ccc(C(F)(F)F)cc1	TDP-43 yeast inh 11µM
Cn1cc(C(CO)Cc2ccccc2)c2ccccc21 (configuration not stated)	aSyn rescue 17.8µM, TDP-43 yeast inh inconclusive
